Article PMC4336329 (PLoS ONE, 2015)
The campaign covered roughly 310,000 compounds. About 14,000 (4.5%) showed an effect of 50% or more. Effects have a minus sign here. The sample holds strong results, similar compounds and a random draw of the others, so the mix is not that of the screen.

These molecules were tested against human ether-à-go-go-related gene (hERG) potassium channel (human, UniProt Q12809) (assay: primary screen, population patch clamp on CHO cells stably expressing hERG; higher = less effect of the substance).
human ether-à-go-go-related gene (hERG) potassium channel, sequence (Q12809 whole entry, looked up): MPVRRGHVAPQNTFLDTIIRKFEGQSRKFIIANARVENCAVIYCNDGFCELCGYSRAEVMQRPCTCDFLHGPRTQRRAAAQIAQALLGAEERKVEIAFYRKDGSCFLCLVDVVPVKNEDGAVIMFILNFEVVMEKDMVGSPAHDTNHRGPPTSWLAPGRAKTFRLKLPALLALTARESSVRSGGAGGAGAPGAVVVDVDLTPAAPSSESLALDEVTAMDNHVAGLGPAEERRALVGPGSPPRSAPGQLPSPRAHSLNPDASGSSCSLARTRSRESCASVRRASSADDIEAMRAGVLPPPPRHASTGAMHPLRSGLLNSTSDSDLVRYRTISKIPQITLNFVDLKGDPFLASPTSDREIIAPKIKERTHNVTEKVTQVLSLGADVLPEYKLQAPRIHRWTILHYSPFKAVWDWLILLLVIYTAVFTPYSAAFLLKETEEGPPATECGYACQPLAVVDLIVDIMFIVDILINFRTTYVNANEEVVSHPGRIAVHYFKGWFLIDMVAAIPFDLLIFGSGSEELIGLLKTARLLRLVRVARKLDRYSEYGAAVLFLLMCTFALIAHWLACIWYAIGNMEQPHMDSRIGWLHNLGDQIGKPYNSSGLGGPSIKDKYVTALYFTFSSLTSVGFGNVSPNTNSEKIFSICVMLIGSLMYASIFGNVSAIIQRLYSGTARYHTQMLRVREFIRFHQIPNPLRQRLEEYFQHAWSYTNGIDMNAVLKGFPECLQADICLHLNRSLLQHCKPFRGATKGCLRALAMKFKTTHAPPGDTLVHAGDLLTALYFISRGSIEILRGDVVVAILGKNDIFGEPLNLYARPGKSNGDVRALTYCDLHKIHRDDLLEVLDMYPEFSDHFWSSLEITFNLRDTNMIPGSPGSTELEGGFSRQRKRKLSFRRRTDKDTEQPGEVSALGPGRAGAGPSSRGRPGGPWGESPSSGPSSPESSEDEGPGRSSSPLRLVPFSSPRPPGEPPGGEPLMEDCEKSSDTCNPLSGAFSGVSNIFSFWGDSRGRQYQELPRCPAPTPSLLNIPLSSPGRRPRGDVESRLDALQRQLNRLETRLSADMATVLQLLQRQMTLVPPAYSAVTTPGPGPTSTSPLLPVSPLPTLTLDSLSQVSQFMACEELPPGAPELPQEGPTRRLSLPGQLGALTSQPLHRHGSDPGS
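Also: peak tail current of the secondary pulse compared with the same well before compound.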

| Compound | hERG current change (%, negative = inhibition) at 10uM |
| --- | --- |
| NC(=O)COc1ccc(-n2cnnn2)cc1 | 32.4% |
| Cc1ccc(S(=O)(=O)N2c3ccccc3NC(=O)CC2C)cc1 (stereo not drawn) | 10.5% |
| COc1ccc(C(=O)NC(=S)NCc2cccnc2)cc1[N+](=O)[O-] | -12.3% |
| O=C(NCC1CCCO1)c1ccc2c(=O)n(CC3CCCO3)c(=S)[nH]c2c1 (stereo not drawn) | 6.52% |
| O=C(N/C(=C/c1ccc(Cl)cc1)C(=O)N1CCCC1)c1ccccc1 | -8.81% |
| CCn1c(SCC(=O)N/N=C/C=C/c2ccccc2[N+](=O)[O-])nnc1-c1ccccc1 | -36.6% |
| Cc1cccc(Nc2ncnc(N)c2[N+](=O)[O-])n1 | 17.8% |
| Cc1oc(-c2ccccc2)nc1CS(=O)CC(=O)O (stereo not drawn) | 10.2% |
| COc1ccc(OC)c(-n2cc3c(=O)n(C)c(=O)n(C)c3c2)c1 | -8.58% |
| Cl.O=C(NC(=S)NC1CCN(Cc2ccccc2)CC1)c1ccc(F)cc1 | -72.3% |
| Cc1ccc2c(CC(=O)Nc3ccc(N4CCN(C)CC4)cc3C)coc2c1 | -72.8% |
| CCOC(=O)N1CCN(C(=O)COC(=O)COc2c(C)cc(C)cc2C)CC1 | -9.8% |
| COc1cccc(NC(=O)CCC(=O)Nc2cccc(OC)c2)c1 | 10.5% |
| Cc1cc(N/N=C/c2ccco2)c2ccccc2n1 | 16.6% |
| COc1ccc(N=c2cc(-c3ccc(OC)cc3)oc3ccccc23)cc1 | 4.41% |
| CN(C)c1ccc(N2C(=NC(=O)C3CCCO3)SC3CS(=O)(=O)CC32)cc1 (stereo not drawn) | 11.1% |
| Cc1cccc(NC(=O)CN2CCN(C(=O)C3CCC3)CC2)c1C | -31.4% |
| COCCN(CCOC)S(=O)(=O)c1ccc(C(=O)Nc2nc(C)c(C(C)=O)s2)cc1 | 13% |
| CCOc1ccc2nc(N(CCN(C)C)C(=O)c3ccc4ccccc4c3)sc2c1.Cl | 4.67% |
| CCOC(=O)/C(C#N)=N/Nc1ccc(S(=O)(=O)N2CCc3ccccc32)cc1 | 2.18% |

| Compound | hERG current change (%, negative = inhibition) at 10uM |
| --- | --- |
| O=C(CSc1nc2ccccc2c(=O)n1Cc1ccco1)N1CCCC1 | -77.1% |
| CC1CCN(S(=O)(=O)c2cn(CC(=O)N3CCN(c4cccc(C(F)(F)F)c4)CC3)cn2)CC1 | -54% |
| CN1CCc2nc3sc(C(=O)NC4CC4)c(N)c3cc2C1 | 9.22% |
| Cc1cccc(N2CC(O)(c3cccs3)[N+]3=C2CCCC3)c1.[Br-] (stereo not drawn) | -12.3% |
| CS(=O)(=O)N(CC(=O)N1CCN(Cc2ccccc2)CC1)c1cccc([N+](=O)[O-])c1 | -75.5% |
| CC(=O)Nc1ccc(S(=O)(=O)N2CCCN(S(=O)(=O)c3ccc(NC(C)=O)cc3)CC2)cc1 | -0.406% |
| O=C(CSc1nc(=O)n2ccccc2n1)NCCc1ccccc1 | -1.36% |
| O=C(CN1CCN(Cc2ccc(F)cc2)C1=O)NCc1cccs1 | -1.62% |
| CCOC(=O)c1ccc(NC(=O)COc2ccccc2CNCCc2ccccc2)cc1.Cl | -79.3% |
| Cc1cc(Br)ccc1NC(=O)CN(C)C(=O)C1CSC2(C)CCC(=O)N12 (stereo not drawn) | 11.5% |
| CCN(CC)CCCN1C(=O)CSC1c1ccc2c(c1)OCO2.Cl (stereo not drawn) | -39.2% |
| CCOC(=O)N1CCN(C(=O)COC(=O)C2CCN(S(=O)(=O)c3ccc(C)c(C)c3)CC2)CC1 | -62.1% |
| CCCCn1c(O)c(N=Nc2ccccn2)c2ccccc21 | 7.6% |
| Clc1ccc2[nH]c3c(NCC4CCCO4)ncnc3c2c1 (stereo not drawn) | -16.2% |
| O=S(=O)(NCc1ccco1)c1cccc2cccnc12 | -22.3% |
| COc1cccc(OCCCN2CCCCC2)c1 | -16.2% |
| CN(C)CCCNc1oc(-c2ccccc2Cl)nc1S(=O)(=O)c1ccccc1 | -43.3% |
| Cc1cc(/C=C2\SC(=O)N(C)C2=O)c(C)n1-c1ccc(S(N)(=O)=O)cc1 | 13.3% |
| O=C(NCCc1ccc(Cl)cc1)c1ccc(CS(=O)Cc2ccc(Cl)cc2)o1 (stereo not drawn) | -39.8% |
| COc1ccc(OC)c(NC(=O)CSc2ccc(-c3cccnc3)nn2)c1 | -17.6% |

| Compound | hERG current change (%, negative = inhibition) at 10uM |
| --- | --- |
| Cc1ccc(Cl)c2sc(N3CCN(C(=O)c4ccco4)CC3)nc12 | -10.3% |
| Cc1cc(C)n(-c2nncn2/N=C/c2ccccc2F)n1 | 3.06% |
| CCN1C(=NCCc2cccs2)N[C@@H](c2cccs2)C(C(=O)OC)=C1C | -64.2% |
| Cc1nc2cc(NC(=O)CS(=O)(=O)c3ccccc3)ccc2s1 | -23.8% |
| Cc1onc(-c2ccccc2Cl)c1C(=O)Nc1cccc(-c2nc3ncccn3c2C)c1 | -63% |
| Cn1c(=O)[nH]c(=O)c2c1nc(N1CCCC1)n2CCCSc1nnnn1-c1ccccc1 | -13.5% |
| CC1(C)N=C(N)NC(Nc2ccccc2)=N1 | 2.96% |
| Cc1cc2nc(-c3ccc(SCC(=O)N4CCN(C(=O)c5ccco5)CC4)nc3)[nH]c2cc1C | 2.64% |
| COc1ccccc1NC(=O)Nc1nc(CC(=O)Nc2cc(F)ccc2F)cs1 | -2.13% |
| Cc1ccccc1C(=O)N1CCC(C(=O)N2CCCc3ccccc32)CC1 | -1.08% |
| COCCNC(=O)c1cc(Sc2nnc(C)s2)nc2ccccc12 | -18.2% |
| Cc1ccc(C(=O)OCC(=O)Nc2cccc(S(=O)(=O)N3CCCCC3)c2)o1 | 6.02% |
| CC(C)OC(=O)CSc1nnc(COc2ccc([N+](=O)[O-])cc2)n1C | -69.9% |
| CCCOc1ccc(C(=O)N(Cc2cccs2)C2CCS(=O)(=O)C2)cc1 (stereo not drawn) | -8.87% |
| CCn1cc(-c2cc(C(F)(F)F)n3nc(C(=O)O)cc3n2)c(C)n1 | -8.81% |
| COc1ccc(NC(=S)N2CCC(Cc3ccccc3)CC2)cc1OC | -45.3% |
| C=CCc1c(C)nc(C)nc1N/N=C/c1ccccc1 | -19.2% |
| O=[N+]([O-])c1ccc(Cc2nnc(-c3ccc(F)cc3)o2)cc1 | -57.2% |
| CSc1ccccc1OCc1cc(C(=O)NCCCc2ccccc2)no1 | 12.9% |
| Br.CCCCCCC1CC(CSC(=N)N)OC1=O (stereo not drawn) | -52.1% |
